# Experimental data from the supplement of paper PMC12350171.
# Structures can show the parent of a compound that is named as a salt.
# Tested on: Haemophilus parainfluenzae
# Experiment: growth AUC normalised to DMSO control (fraction of control); higher = less growth inhibition, active = hit call of the paper
# Settings: 20 µM;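 active = AUC significantly below DMSO controls by Student t-fit with adjusted P under 0.01; inactive = not significantly reduced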
# Method in brief: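 Pathogens passaged twice anaerobically were inoculated at a starting OD578 of 0.01 into pre-reduced mGAM plates with drug at 20 μM and 1% DMSO, sealed with breathable membranes. Haemophilus parainfluenzae medium was supplemented with hemin and NAD. OD578 was read hourly for 24 h, with three biological replicates. Growth-curve AUC was computed by the trapezoidal rule up to the exponential-to-stationary transition and normalised to DMSO controls on the same plate.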
row,Structure (SMILES),growth AUC normalised to DMSO control
1,COc1ccc(C(=O)c2ccccc2O)c(O)c1 [Dioxybenzone],0.992 (inactive)
2,O=C1CCC(N2C(=O)c3ccccc3C2=O)C(=O)N1 (stereo not drawn) [Thalidomide],0.97 (inactive)
3,COCCCOc1ccnc(C[S+]([O-])c2nc3ccccc3[nH]2)c1C (stereo not drawn) [Rabeprazole sodium salt],0.985 (inactive)
4,CC(C[N+](C)(C)C)OC(N)=O (stereo not drawn) [Bethanechol chloride],1 (inactive)
5,C[C@H]1O[C@H](O[C@H]2[C@H](O)[C@@H](O)[C@@H](O[C@@H]([C@H](O)[C@@H](O)C=O)[C@H](O)CO)O[C@@H]2CO)[C@H](O)[C@@H](O)[C@@H]1N[C@H]1C=C(CO)[C@@H](O)[C@H](O)[C@H]1O [Acarbose],1.02 (inactive)
6,CO[C@H]1/C=C/O[C@@]2(C)Oc3c(C)c(O)c4c(O)c(c5c(nc6cc(C)ccn65)c4c3C2=O)NC(=O)/C(C)=C\C=C\[C@H](C)[C@H](O)[C@@H](C)[C@@H](O)[C@@H](C)[C@H](OC(C)=O)[C@@H]1C [Rifaximin],0.026 (active)
7,NC1CCN(c2c(F)cc3c(=O)c(C(=O)O)cn(C4CC4)c3c2Cl)C1 (stereo not drawn) [Clinafloxacin],0.0486 (active)
8,CCCC(CCC)C(=O)O [Valproic acid],1.04 (inactive)
9,C[C@@H]1CCC[C@H](C)N1NC(=O)c1ccc(Cl)c(S(N)(=O)=O)c1 [Clopamide],0.984 (inactive)
10,COc1ccc2c(c1)c(CC(=O)O)c(C)n2C(=O)c1ccc(Cl)cc1 [Indomethacin],0.975 (inactive)
11,Fc1ccc([C@@H]2CCNC[C@H]2COc2ccc3c(c2)OCO3)cc1 [Paroxetine hydrochloride],0.998 (inactive)
12,CCCC(=O)Nc1ncnc2c1ncn2[C@@H]1O[C@@H]2COP(=O)(O)O[C@H]2[C@H]1OC(=O)CCC [Bucladesine sodium salt],1 (inactive)
13,CN(c1nccc(=O)[nH]1)C1CCN(c2nc3ccccc3n2Cc2ccc(F)cc2)CC1 [Mizolastine],1.11 (inactive)
14,CCN(CC)C(=O)c1ccc(O)c(OC)c1 [Ethamivan],1.03 (inactive)
15,CN(C)C(=O)C(CCN1CCC(O)(c2ccc(Cl)cc2)CC1)(c1ccccc1)c1ccccc1 [Loperamide hydrochloride],1 (inactive)
16,CCN(CC)CC(=O)Nc1c(C)cccc1C [Lidocaine hydrochloride],1.02 (inactive)
17,CC(=O)Oc1ccccc1C(=O)Oc1ccccc1C(=O)O [Acetylsalicylsalicylic acid],0.885 (inactive)
18,O=C(N/N=C/c1ccc([N+](=O)[O-])o1)c1ccc(O)cc1 [Nifuroxazide],0.532 (active)
19,Cc1noc(NS(=O)(=O)c2ccc(N)cc2)c1C [Sulfisoxazole],0.939 (inactive)

row,Structure (SMILES),growth AUC normalised to DMSO control
1,COc1cc2nc(N(C)CCCNC(=O)C3CCCO3)nc(N)c2cc1OC (stereo not drawn) [Alfuzosin hydrochloride],1.03 (inactive)
2,CC(C(=O)O)c1ccc(C(=O)c2cccs2)cc1 (stereo not drawn) [Suprofen],0.987 (inactive)
3,CCOC(=O)[C@H](CCc1ccccc1)N[C@@H](C)C(=O)N1CCC[C@H]1C(=O)O [Enalapril maleate],1.03 (inactive)
4,Cc1ccc(-c2ncc(Cl)cc2-c2ccc(S(C)(=O)=O)cc2)cn1 [Etoricoxib],1 (inactive)
5,Cc1cnc(NC(=O)C2=C(O)c3ccccc3S(=O)(=O)N2C)s1 [Meloxicam],0.968 (inactive)
6,CN(C)CCN(Cc1ccccc1)c1ccccn1 [Tripelennamine hydrochloride],1.01 (inactive)
7,Cc1cccc(Nc2ccccc2C(=O)O)c1C [Mefenamic acid],0.946 (inactive)
8,COc1ccc2c(c1)c(CC(=O)OCC(=O)O)c(C)n2C(=O)c1ccc(Cl)cc1 [Acemetacin],0.988 (inactive)
9,COC(=O)Nc1nc2cc(C(=O)c3ccc(F)cc3)ccc2[nH]1 [Flubendazol],1.02 (inactive)
10,Cc1c(N(C)C)c(=O)n(-c2ccccc2)n1C [Amidopyrine],1.01 (inactive)
11,COc1cccc(N(C)C(=S)Oc2ccc3c(c2)CCCC3)n1 [Liranaftate],1.01 (inactive)
12,CC1(C)S[C@@H]2[C@H](NC(=O)[C@H](NC(=O)N3CCNC3=O)c3ccccc3)C(=O)N2[C@H]1C(=O)O [Azlocillin sodium salt],0.0396 (active)
13,NCCCC[C@H](N[C@@H](CCc1ccccc1)C(=O)O)C(=O)N1CCC[C@H]1C(=O)O [Lisinopril],0.992 (inactive)
14,O=C(Nc1ccccc1)OCC(CN1CCCCC1)OC(=O)Nc1ccccc1 (stereo not drawn) [Diperodon hydrochloride],1.02 (inactive)
15,CCCCN1CCCCC1C(=O)Nc1c(C)cccc1C (stereo not drawn) [Bupivacaine hydrochloride],0.967 (inactive)
16,O=C(CCCN1CC=C(n2c(=O)[nH]c3ccccc32)CC1)c1ccc(F)cc1 [Droperidol],0.995 (inactive)
17,O=c1[nH]cnc2c1ncn2[C@H]1CC[C@@H](CO)O1 [Didanosine],1.03 (inactive)
18,O=C(C1CCCCC1)N1CC(=O)N2CCc3ccccc3C2C1 (stereo not drawn) [Praziquantel],1.04 (inactive)
19,O=C(O)COCCN1CCN(C(c2ccccc2)c2ccc(Cl)cc2)CC1 (stereo not drawn) [Cetirizine dihydrochloride],0.943 (inactive)
